# Source: PubChem BioAssay (National Center for Advancing Translational Sciences (NCATS))
# Only some compounds are listed: those with a hit (about 11% of all), similar ones and a draw of the others.
# PI5P4Ka inh = inhibitors of human PI5P4K alpha | P48426 | PI5P4Kalpha enzyme, ADP-Glo luminescence, 60 min; active compounds read low | max response, % | 330,000 tested, 1.2% active | AID 652105; active means max response of -50% or lower; inconclusive means between -30% and -50%; inactive means -30% or higher; further: value at the top dose of about 77 µM; on the % scale 0 is the no-effect control and ±100 the full control effect
# Target sequence (P48426 whole entry, looked up): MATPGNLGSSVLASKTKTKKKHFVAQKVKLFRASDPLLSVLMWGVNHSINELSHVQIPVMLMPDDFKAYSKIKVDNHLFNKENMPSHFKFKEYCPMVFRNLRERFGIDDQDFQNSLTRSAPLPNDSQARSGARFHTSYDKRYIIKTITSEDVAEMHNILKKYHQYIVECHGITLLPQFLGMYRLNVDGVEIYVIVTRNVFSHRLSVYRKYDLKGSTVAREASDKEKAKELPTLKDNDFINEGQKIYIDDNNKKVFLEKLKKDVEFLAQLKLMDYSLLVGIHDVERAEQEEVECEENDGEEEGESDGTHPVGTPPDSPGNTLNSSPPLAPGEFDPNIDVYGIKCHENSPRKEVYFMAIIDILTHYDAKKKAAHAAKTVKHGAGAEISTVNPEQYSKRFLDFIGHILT
#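 PI5P4Kalpha ADP-Glo assay; 5 microM ATP final; 60 min RT reaction; HEPES pH 7.4/EGTA/CHAPS, 5% DMSO; controls lacking substrate or enzyme; luminescent end-point.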
# G9a inh = G9a (human) methyltransferase inhibition | Q96KQ7 | G9a H3K9 monomethylation, AlphaScreen, 2 h | Potency, µM (titrated, usually from 102 µM), without a hit: at the top dose activity, negative = inhibition, usual class: inhibitors | 350,000 tested, 8.8% active | AID 504332; further: potency means the concentration at half of the fitted maximal effect; on the % scale 0 is the no-effect control and ±100 the full control effect; nearly all actives have a fitted effect of over 75% in size
#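 Quantitative HTS format: methyltransferase activity on a biotin-tagged H3K9 peptide is measured by AlphaScreen, using a rabbit anti-monomethyl-H3K9 antibody with streptavidin donor and anti-IgG acceptor beads. Final levels are 20 nM enzyme, 500 nM peptide, 20 uM SAM; 2 h RT.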
# HP1b chromo inh = blocks HP1-beta chromodomain binding to methylated histone tails | P83916 | 390,000 tested, 0.56% active | AlphaScreen HP1-beta / biotin-H3K9me3 peptide binding | Potency, µM (series often up to 114 µM), for the others: at the highest dose activity change, negative = inhibition, actives largely listed as inhibitors; further: potency means the concentration at half of the fitted maximal effect; nearly all actives have a fitted effect of over 70% in size
# Target sequence (P83916 whole entry, looked up): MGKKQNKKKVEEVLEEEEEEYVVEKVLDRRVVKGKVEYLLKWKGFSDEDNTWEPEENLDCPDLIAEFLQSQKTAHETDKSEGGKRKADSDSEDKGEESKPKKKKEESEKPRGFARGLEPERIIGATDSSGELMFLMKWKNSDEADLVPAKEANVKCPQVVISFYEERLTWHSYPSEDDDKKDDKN
#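 Compound inhibition of the preformed complex between 50 nM HP1-beta and 50 nM biotinylated H3K9me3 peptide was read by AlphaScreen. Buffer was PBS pH 7.4 with 0.01% Tween-20. Incubations ran 30 min at room temperature, with 10 ug/mL donor/acceptor beads.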
# BAZ2B inh = blocks human BAZ2B; Q9UIF8; AlphaScreen BAZ2B-H3K14Ac peptide displacement; Potency, µM (titrated, usually from 114 µM), inactives show at the highest dose activity change, negative = inhibition, hits mostly inhibitors; 360,000 tested, 4.4% active; AID 504333; further: potency means the concentration at half of the fitted maximal effect; on the % scale 0 is the no-effect control and ±100 the full control effect; nearly all actives have a fitted effect of over 60% in size
#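 BAZ2B 50 nM plus b-H3(5-23)K14Ac 50 nM, PBS pH 7.4/0.01% Tween-20, 30 min RT; compound added (max 110 uM), 30 min RT; streptavidin donor/Ni-chelate acceptor beads 10 ug/mL final, 20 min dark; AlphaScreen read.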
# L3MBTL1 inh = blocks human L3MBTL1; AlphaScreen L3MBTL1–H3K9me1 peptide binding; Potency, µM (highest dose often 57.1 µM), inactives show at the top dose activity, negative = inhibition, usual class: inhibitors; 230,000 tested, 0.66% active; AID 485360; further: potency means the concentration at half of the fitted maximal effect; on the % scale 0 is the no-effect control and ±100 the full control effect; nearly all actives have a fitted effect of over 60% in size
#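 AlphaScreen proximity signal between nickel-chelate acceptor and streptavidin donor beads (final 10 ug/mL) reports binding of 50 nM L3MBTL1 to 75 nM biotin-H3 K9me1 peptide; complex incubated with compounds 30 min at room temperature; cefsulodin titration as control.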
# JMJD2A Tudor inh = JMJD2A Tudor domain (human) inhibition. O75164. AlphaScreen JMJD2A-Tudor / H3K4me3 peptide binding. Potency, µM (doses to about 114 µM), inactives show at the top dose activity change, negative = inhibition, usual class: inhibitors. 390,000 tested, 4.4% active. AID 504339; further: potency means the concentration at half of the fitted maximal effect; on the % scale 0 is the no-effect control and ±100 the full control effect; nearly all actives have a fitted effect of over 50% in size
# An asterisk follows results filed as active; u = inconclusive; x = no result shown; [ ] = another dose, or the depositor's remark. Unless noted, the call rests on the fitted dose curve; in most records, active means well fitted inhibition curve with a large enough effect; inconclusive means small, poorly fitted or top-dose-only effect; inactive means no such curve, though single readings can be large or run the other way.
SMILES,PI5P4Ka inh,G9a inh,HP1b chromo inh,BAZ2B inh,L3MBTL1 inh,JMJD2A Tudor inh
Cn1nnnc1Sc1ncnc2scc(-c3cccc(Cl)c3)c12,x,x,x,x,x,-27%
Cc1c(C(=O)N(C)C)c2ccc(Cl)cc2n1O,4,3.2µM*,13%,4%,18%,-9%
O=C(N=Nc1c(O)[nH]c2ccc([N+](=O)[O-])cc12)c1ccccc1Cl,0,u,10%,56µM*,-4%,u
N#Cc1nc(Cc2ccccc2)oc1N1CCN(c2cccc(Cl)c2)CC1,x,-2%[2.33 µM],u,u,-11%,u
COc1ccc(N2CCN(C(CNC(=O)C(=O)NC3CCCC3)c3ccco3)CC2)cc1 (centres undefined),8,7.1µM*,20%,-21%,-8%,-6%
O=C1C(=Cc2cn(-c3ccccc3)nc2-c2ccc(OCc3ccccc3F)cc2)SC(=S)N1CCS(=O)(=O)O,-79*,x,x,x,x,x
CC(=O)c1ccc(Nc2ccc([N+](=O)[O-])c3nonc23)cc1,-9,u,-9%,u,-16%,-30%
COc1cc(OC)c2ccc(=O)oc2c1C(CCN1CCN(c2ccccc2)CC1)c1ccc(N(C)C)cc1 (centres undefined),-6,-138%[59 µM],u,35µM*,x,22µM*
CCN1CCc2c(sc(-n3cccc3)c2C(C)NC(=O)Nc2ccc(C(=O)OC)cc2)C1 (centres undefined),x,u,-11%,u,x,u
CC(C)(C)c1cc(CCC(=O)NNC(=S)NC(=O)c2ccccc2)cc(C(C)(C)C)c1O,-16,28µM*,8%,-34%,5%,u
CN(C)[C@@H]1C(=O)C(C(=O)NCN2CCCC2)=C(O)[C@@]2(O)C(=O)C3=C(O)c4c(O)cccc4[C@@](C)(O)C3CC12 (some centres undefined),x,3.2µM*,x,1.3µM*,u,x
COc1ccc(-c2[nH]ncc2CN2CCSCC2)c(OC)c1,-1,2%,17%,-3%,1%,-6%
O=C(c1cccc2nc3ccccc3nc12)N1CCOCC1,-25,6%[12.7 µM],-13%,-9%,-2%,79µM*
Nc1c(-c2ccc(Cl)cc2)cnn1-c1ccccc1,-6,-1%,59%,-25%,x,-5%
CC1CCCCN1C(=O)COC(=O)c1cc([N+](=O)[O-])ccc1N1CCOCC1 (centres undefined),-7,45µM*,17%,8%,9%,-8%
COc1ccccc1CNC(=O)/C=C/c1ccc(Br)o1,-8,28µM*,25%,u,x,-16%
CCCOc1ccc([C@@H]2C3CN(C(=O)OCC)CC=C3C(C#N)=C(N)C2(C#N)C#N)cc1OC (some centres undefined),x,u,27%,2%,-8%,-12%
CCOc1ccc2oc(C(=O)N(C)CC(=O)Nc3ccc(OCC)c(OCC)c3)c(C)c2c1,-4,56µM*,-6%,-34%,-4%,-24%
O=C(CCCN1C(=O)/C(=C\c2cccs2)SC1=S)NNC(=O)c1ccncc1,-6,-5%,23%,u,0%,50µM*
Cc1ccccc1CN1CCc2nc(Nc3ccc4c(c3)OCCO4)ncc2C1,x,u,-11%,22µM*,x,35µM*
COc1ccc(O)c(C(=O)/C=C/c2cc3ccccc3o2)c1,7,u,3.5µM*,11µM*,x,28µM*
COCCN(CC(=O)NCC1CCCO1)C(=O)CCC(=O)Nc1cc(C)ccn1 (centres undefined),4,28µM*,47%,22%,27%,-8%
O=C(c1ccccc1)c1ccc(OCCCN2CCCC2)cc1,13,2.5µM*,u,u,-13%,10µM*
CC(C(=O)Nc1sc2c(c1C#N)CCCCC2)N1C(=O)c2ccccc2C1=O (centres undefined),6,3.2µM*,1%,u,-15%,-33%
COc1ccc2c(c1)CCc1c(C(=O)Nc3c(C)nn(Cc4ccc(Cl)c(Cl)c4)c3C)noc1-2,x,-31%[59 µM],-18%,-10%,x,-30%
SMILES,PI5P4Ka inh,G9a inh,HP1b chromo inh,BAZ2B inh,L3MBTL1 inh,JMJD2A Tudor inh
COC(=O)c1sc(=S)n(-c2cc(F)ccc2F)c1N,x,12%[0.501 µM],u,56µM*,-2%,u
O=C(NCC(=O)N(Cc1ccccc1)C(C(=O)NC1CCCC1)c1ccncc1)c1ccco1 (centres undefined),-5,10µM*,35%,10%,43%,-5%
COc1ccc(CNC(=O)c2cc3cc(S(=O)(=O)N4CCCCC4)ccc3n2C)c(OC)c1,x,-3%[59 µM],24%[57 µM],-2%,x,-7%
O=S(=O)(NCCc1ccc(Cl)cc1)c1ccc(N2CCCCS2(=O)=O)cc1,x,0%[12.7 µM],32%,-13%,x,-4%
Cc1[nH][nH]c(=O)c1C(c1ccc(-c2ccc(C(=O)O)cc2)o1)c1c(C)[nH][nH]c1=O,u,3.5µM*,u,56µM*,u,-32%
COc1cc(CNCCc2c[nH]c3ccccc23)ccc1OCc1ccccc1F,x,17%[0.501 µM],u,35µM*,-15%,40µM*
CCCCCn1c(CN2CCN(c3ccc(OC)cc3)CC2)nc2c1c(=O)[nH]c(=O)n2C,x,u,16%,-35%,x,u
CCOC(=O)CNC(c1ccccc1)c1cc(Br)ccc1NC(=O)c1ccc(Cl)cc1 (centres undefined),x,-1%[59 µM],21%,2%,x,-10%
COc1cccc(N=c2oc3ccccc3cc2-c2nc3ccccc3[nH]2)c1,2,-4%[12.7 µM],7%,-33%,-12%,32µM*
CCCN1CCN(CCCNC(=O)c2ccc3c(c2)sc2nc(-c4ccc(OCC)cc4)cn23)CC1,x,u,-17%,28µM*,x,u
CCCCC(=O)N1C/C=C\C(c2ccc(OC)cc2)N(Cc2ccc(F)cc2)C(=O)C1Cc1ccccc1 (centres undefined),x,x,34%,x,x,-17%
COc1ccc(C2C(C#N)=C(N)Nc3nc4ccccc4n32)cc1 (centres undefined),1,u,15%,3%,0%,-11%
C=CCn1c(CCSCc2ccccc2)n[nH]c1=S,0,7.1µM*,16%,-10%,-7%,16µM*
Fc1ccc(CNC2CCN(Cc3ccccc3)CC2)cc1,-2,x,19%,-7%,-6%,-22%
CCN(CC)c1nc(C)c2c(c1C#N)CC(C)(C)OC2,3,3%[59 µM],80%,24%,15%,22%
CCCCS(=O)(=O)c1nc(-c2ccc(Br)cc2)cc(-c2ccccc2)c1C#N,x,27%[59 µM],94%,41%,x,-2%
Cc1nc2scc(-c3ccccc3)c2c(=O)n1N=C1C=CC(=O)C=C1,-101*,6%,8.9µM*,-15%,6%,3.2µM*
Cc1cc(C)c(S(=O)(=O)Nc2ccc(N3CCOCC3)cc2)c(C)c1,4,u,-12%,u,x,-35%
COc1ccc(-c2nn(-c3ccc(C)c(Cl)c3)c3c2cnc2cc(OC)c(OC)cc23)cc1,x,23%[59 µM],39%,-16%,x,-1%
Cn1cnc2c(ncn2[C@@H]2O[C@H](CO)[C@@H](O)[C@H]2O)c1=N,x,35%[59 µM],x,x,x,x
C[C@]12CCC3C(CC=C4C[C@@H](O)CC[C@@]43C)C1CCC2[C@]1(C)CCC(=O)O1 (some centres undefined),2,u,u,56µM*,1%,u
